Source: PubChem BioAssay AID1159580 (chemical genetic matrix, 2015)
Screen size: about 5,500 compounds; about 2,000 (36%) were called active. Not shown: some 18% with an inconclusive outcome. No stated cut-off is given here; in the data, active means normalized growth mostly below about 0.91 (no sharp cut-off); inconclusive means no clear call, values can overlap the other calls; inactive means mostly above about 0.92. The list shows a part of the results.

Test: chemical genetic growth profiling, strain panel (AID 1159580);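 further: tested at 20 µM; growth read once vehicle control cultures reached saturation at 30 °C; 1 = growth at the plate median or of vehicle wells; lower values mean less growth of the strain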
Details: S. cerevisiae deletion strains, growth OD

Measured: normalized growth

CCOC(=O)C1C(=O)C=C(c2cccs2)CC1c1ccc(OC)c(OC)c1Cl (stereo unspecified)
active: locus YLR262C, strain YPT6, active compounds read low 0.796
inactive: locus YAL013W, strain DEP1, active compounds read low 0.988 | locus YBR229C, strain ROT2, active compounds read low 0.991 | locus YDL101C, strain DUN1, active compounds read low 0.995 | locus YDL134C, strain PPH21, active compounds read low 0.989 | locus YDR150W, strain NUM1, active compounds read low 0.968 | locus YEL061C, strain CIN8, active compounds read low 1.01 | locus YGR078C, strain PAC10, active compounds read low 0.979 | locus YHR030C, strain SLT2, active compounds read low 0.874 | locus YHR087W, strain rtc3, active compounds read low 0.998 | locus YJR043C, strain POL32, active compounds read low 0.983 | locus YJR075W, strain HOC1, active compounds read low 0.974 | locus YLR039C, strain RIC1, active compounds read low 0.863 | locus YLR058C, strain SHM2 (second series), active compounds read low 0.992 | locus YLR085C, strain ARP6, active compounds read low 1 | locus YML094W, strain GIM5, active compounds read low 1.03 | locus YMR219W, strain ESC1, active compounds read low 0.993 | locus YMR263W, strain SAP30, active compounds read low 1.01 | locus YNL153C, strain GIM3, active compounds read low 0.988 | locus YNL298W, strain CLA4 (second series), active compounds read low 0.976 | locus YNL322C, strain KRE1, active compounds read low 0.993 | locus YNR030W, strain Alg12, active compounds read low 0.968 | locus YOL006C, strain TOP1, active compounds read low 0.895 | locus YPL055C, strain LGE1, active compounds read low 1.04 | locus YPL241C, strain CIN2, active compounds read low 1.01 | locus YPR135W, strain CTF4, active compounds read low 0.843
